Compound activity (PubChem BioAssay)
Only some compounds are listed: those with a hit (about 2.4% of all), similar ones and a draw of the others.
Cruzain noTriton – cruzain (T. cruzi) inhibition without detergent; 2.3% of 200,000 active; purified cruzain, Z-FR-AMC fluorescence, no detergent; Potency, µM, actives largely listed as inhibitors; also: nearly all actives have a fitted effect of over 40% in size
Target sequence (P25779 123-467 limits assumed): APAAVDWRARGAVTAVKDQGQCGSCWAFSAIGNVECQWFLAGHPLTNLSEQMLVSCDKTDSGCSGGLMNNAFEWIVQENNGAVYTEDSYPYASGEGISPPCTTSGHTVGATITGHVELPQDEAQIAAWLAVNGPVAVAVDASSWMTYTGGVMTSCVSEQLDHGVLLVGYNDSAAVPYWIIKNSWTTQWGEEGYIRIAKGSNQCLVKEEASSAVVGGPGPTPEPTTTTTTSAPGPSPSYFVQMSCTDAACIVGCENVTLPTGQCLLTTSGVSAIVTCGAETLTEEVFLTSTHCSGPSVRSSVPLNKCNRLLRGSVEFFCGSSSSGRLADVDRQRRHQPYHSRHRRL
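Purified cruzain at 1.5 nM, pre-incubated 15 min with compound at room temperature in 100 mM sodium acetate pH 5.5, 5 mM DTT, 0.00005% Triton X-100. Reaction started with 2 uM Z-FR-AMC; AMC fluorescence increase over 60 s gives rate.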
Cruzain Triton – blocks cruzain activity in presence of Triton detergent | P25779 | purified cruzain, Z-FR-AMC fluorescence, 0.01% Triton | Potency, µM, most hits filed as inhibitors | 0.43% of 200,000 active; also: nearly all actives have a fitted effect of over 40% in size
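Sodium acetate buffer (100 mM, pH 5.5) containing 5 mM DTT and 0.01% Triton X-100 hosted 1.5 nM cruzain and test compound for 15 min at room temperature. Cleavage of 2 uM Z-FR-AMC was then tracked by fluorescence.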
Hits are given with their value; 0 = inactive; ? = inconclusive. Calls follow the shape of the dose curve; as a rule, active = well fitted curve in the direction sought with a large enough effect; inconclusive = small, poorly fitted or top-dose-only effect, or another doubt; inactive = no such curve, though single readings can be large; an effect the other way counts as inactive or inconclusive.

SMILES | Cruzain noTriton | Cruzain Triton
C=CCn1c2ccccc2c2nnc(SC(CC)C(=O)Nc3sc4c(c3C#N)CCCC4)nc21 (configuration not stated) | 25.1µM | 0
O=C(CSc1nc2c([nH]c3ccccc32)c(=O)n1-c1ccccc1)N1CCCC1 | 0 | 0
CCOc1ccc(NC(=O)Cn2c(=O)n(Cc3nc(-c4ccccc4)no3)c(=O)c3cc4c(cc32)OCO4)cc1 | 0 | 0
COc1ccc(Br)c2c1-c1nc(NC(=O)c3ccc(F)cc3)sc1C2 | 0 | 0
Cc1ccc(NS(=O)(=O)c2cc(NC(=O)c3cc4c(s3)CCCC4)ccc2C)c(C)c1 | 32µM | 0
Cc1ccc(C(C)(C)C)c(OCC(=O)NCCc2nc3ccccc3[nH]2)c1 | 0 | 0
Cc1ccc(-c2noc(CNC(=O)c3ccc(C)c(Cl)c3)n2)cc1 | 0 | 0
Clc1cccc(N2CCN(c3nc4ccccc4n4cnnc34)CC2)c1 | 0 | 0
O=C(NC1CCCC1)c1ccc2c(c1)N(Cc1ccccc1)C(=O)c1ccccc1S2 | ? | 0
Cc1cccc(-c2noc(CN(C(C)C)S(=O)(=O)c3ccc(Br)cc3)n2)c1 | 0 | 0
CCOC(=O)c1sc(NC(=O)COC(=O)CNC(=O)C2CCCCC2)c(C(=O)OCC)c1C | 0 | 2.2µM
CC(=O)OC1C[C@]2(C)[C@@H](CC(O)C3[C@]4(C)CCC(O)C(C)[C@@H]4CC[C@]32C)/C1=C(/CCC=C(C)C)C(=O)O (some centres not stated) | ? | 0
O=C(Nc1ccc2nc(-c3ccco3)c(-c3ccco3)nc2c1)NC1CC1 | 2.5µM | 8.9µM
CC(C)OCCCn1c(=O)c2ccccc2n2c(-c3ccccc3)nnc12 | 0 | 0
COc1ccc2oc(=O)c(C(=O)NCCc3c(C)[nH]c4c(C)cccc34)cc2c1 | 0 | 0
CCOC(=O)c1c(C)n(S(=O)(=O)c2ccc(C)cc2)c2ccc(NS(=O)(=O)c3ccc(C)cc3)cc12 | 4µM | 0
COc1cccc([C@@H]2Oc3ccc(Br)cc3C(=O)[C@H]2OC(=O)Nc2ccc(C)c(Br)c2)c1 | 0 | 0
CCOC(=O)N1CCN(c2nc(-c3ccc(Cl)cc3)cs2)CC1 | 0 | 0
CCCCCCc1cc2cc(S(=O)(=O)c3ccc(F)c(Cl)c3)c(=O)oc2cc1O | 20µM | 0
COc1ccc(C2=Nc3cccc4cccc(c34)N2)cc1 | 3.2µM | 0
COc1cc(-c2ccc(N=C=O)c(OC)c2)ccc1N=C=O | 32µM | 0
CCCc1nnc(NC(=O)C(CC)Sc2nnc3c4ccccc4n(C)c3n2)s1 (configuration not stated) | 0 | 0
Cc1cc(C(=O)OCC(=O)NC(C)(C)C)c2ccccc2n1 | 0 | 0
Cc1csc(NC(=O)Nc2ccc(Cl)cc2)n1 | ? | 0
Cc1nn(-c2ccccc2)c(Cl)c1/C=C1\SC(=S)N(C)C1=O | 0 | 0
SMILES | Cruzain noTriton | Cruzain Triton
COc1ccc(/C(N)=N/OC(=O)c2cc(-c3ccccc3)nc3ccccc23)cc1 | 20µM | 0
Cc1cc(C)c2c(c1)NC(=O)C2(O)c1c[nH]c2ccccc12 (configuration not stated) | 0 | 0
O=C(CSc1ncc2c(n1)-c1cc(Cl)ccc1N(Cc1ccccc1)S2(=O)=O)NCc1ccccc1 | 16µM | 0
CCS(=O)(=O)N1CCc2cc(C(=O)Nc3cccc(C)c3C)ccc21 | 0 | 0
CCN(c1ncnc2c1c(-c1ccccc1)cn2-c1ccccc1)C1CCCCC1 | 0 | 0
Cc1ccc(-n2ncc3c(Nc4ccc5c(c4)OCCO5)ncnc32)cc1C | 0 | 0
CCCCN(CCCC)S(=O)(=O)c1ccc(NC(=O)c2c(-c3ccccc3)noc2C)cc1 | 0 | 0
Cc1ccc2nc(NNC(=O)c3ccc(S(=O)(=O)N4CCc5ccccc5C4)cc3)sc2c1 | 25.1µM | 0
O=C(COc1ccc(Br)cc1Br)NC(=S)Nc1cccc(CO)c1 | ? | 0
Cc1ccc(/C=N/N2CCN(Cc3ccccc3)CC2)s1 | 0 | 0
CCN(CC)S(=O)(=O)c1ccc2c(c1)N(CC(=O)Nc1ccc(F)cc1F)C(=O)C1CCCN21 (configuration not stated) | 0 | 0
Cc1nn(-c2nc3ccccc3s2)c(N)c1-c1ccccc1 | ? | 0
CCOc1ccccc1NC(=O)C1CCCN1S(=O)(=O)c1ccc2nc(-c3ccccc3)[nH]c2c1 (configuration not stated) | ? | 0
Cc1cccc(C2=NN(c3ccc(Br)cc3)[C@@H](C(=O)N3CCOC3=O)[C@@H]2c2ccc(Cl)cc2)c1 | 8.91µM | 0
Cc1ccc2nc(/C(C#N)=C\c3cc(C)n(-c4cccc([N+](=O)[O-])c4)c3C)[nH]c2c1 | 25µM | 0
Cc1cccc(NC(=O)C2CCCN(S(=O)(=O)c3ccc4c(c3)CCCC(=O)N4)C2)c1 (configuration not stated) | 0 | 0
COc1ccc(-c2noc(Cn3c(=O)c4ccccc4n(CC(=O)Nc4cccc(C(F)(F)F)c4)c3=O)n2)cc1 | 15.8µM | 0
COc1ccc(OC)c(Nc2nc(-c3sc(N)nc3C)cs2)c1 | 25µM | ?
